“And” between values parts separate entries of the source, which are not always exact repeats. Equal entries are not always repeated. Out of some 5,500 compounds screened, about 2,000 (36%) were called active. Inconclusive results (about 18%) are left out. Rule as the data show it: active = normalized growth mostly below about 0.91 (no sharp cut-off); inconclusive = no clear call, values can overlap the other calls; inactive = mostly above about 0.92. Some of the results follow.
Assay: chemical genetic growth profiling, strain panel (AID 1159580);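 also: tested at 20 µM; growth read once vehicle control cultures reached saturation at 30 °C; 1 = growth at the plate median or of vehicle wells; lower values mean less growth of the strain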
Settings: S. cerevisiae deletion strains, growth OD

Measured: normalized growth

O=S(=O)(O)CCS
inactive: locus YAL013W, strain DEP1, active compounds read low 1.01 | locus YAL021C, strain ccr4, active compounds read low 0.983 | locus YAL026C, strain drs2, active compounds read low 1 | locus YAL030W, strain snc1, active compounds read low 0.993 | locus YBL061C, strain skt5, active compounds read low 0.966 | locus YBR009C, strain hhf1, active compounds read low 1.01 | locus YBR021W, strain FUR4, active compounds read low 1.01 | locus YBR023C, strain chs3, active compounds read low 0.989 | locus YBR171W, strain sec66, active compounds read low 0.976 | locus YBR229C, strain ROT2, active compounds read low 1.01 | locus YBR231C, strain swc5, active compounds read low 1.01 | locus YBR279W, strain paf1, active compounds read low 0.986 | locus YCL016C, strain dcc1, active compounds read low 0.976 | locus YCL029C, strain bik1, active compounds read low 0.993 | locus YCL069W, strain vba3, active compounds read low 0.979 | locus YCR088W, strain abp1, active compounds read low 0.985 | locus YDL005C, strain med2, active compounds read low 0.949 | locus YDL035C, strain GPR1, active compounds read low 1.02 | locus YDL040C, strain nat1, active compounds read low 0.999 | locus YDL074C, strain BRE1, active compounds read low 1.05 | locus YDL101C, strain DUN1, active compounds read low 1.02 | locus YDL134C, strain PPH21, active compounds read low 1.01 | locus YDL185W, strain tfp1, active compounds read low 0.985 | locus YDL192W, strain arf1, active compounds read low 0.99 | locus YDR001C, strain nth1, active compounds read low 0.99 | locus YDR069C, strain doa4, active compounds read low 0.992 | locus YDR101C, strain arx1, active compounds read low 1.02 | locus YDR137W, strain rgp1, active compounds read low 0.984 | locus YDR150W, strain NUM1, active compounds read low 1.01 | locus YDR159W, strain sac3, active compounds read low 0.977 | locus YDR162C, strain NBP2, active compounds read low 1.01 | locus YDR195W, strain ref2 0.988 | locus YDR297W, strain sur2, active compounds read low 0.989 | locus YDR318W, strain mcm21, active compounds read low 0.991 | locus YDR334W, strain swr1, active compounds read low 0.982 | locus YDR335W, strain msn5, active compounds read low 0.981 | locus YDR388W, active compounds read low 0.978 | locus YDR392W, strain spt3, active compounds read low 0.928 | locus YDR502C, strain sam2, active compounds read low 0.995 | locus YEL003W, strain gim4, active compounds read low 0.998 | locus YEL037C, strain rad23, active compounds read low 0.985 | locus YEL061C, strain CIN8 (second series), active compounds read low 1.01 | locus YEL061C, strain CIN8, active compounds read low 1.01 | locus YER015W, strain faa2, active compounds read low 0.998 | locus YER016W, strain bim1, active compounds read low 0.945 | locus YER110C, active compounds read low 0.987 | locus YER111C, strain swi4, active compounds read low 0.981 | locus YER155C, strain BEM2 (second series), active compounds read low 1 | locus YER155C, strain BEM2, active compounds read low 1.01 | locus YER167W, strain BCK2, active compounds read low 0.996 | locus YFR010W, strain ubp6, active compounds read low 1.01 | locus YGL078C, strain dbp3, active compounds read low 0.976 | locus YGL086W, strain mad1, active compounds read low 0.997 | locus YGL167C, strain pmr1, active compounds read low 0.985 | locus YGL173C, strain kem1, active compounds read low 0.998 | locus YGL227W, strain vid30, active compounds read low 0.979 | locus YGL240W, strain doc1, active compounds read low 1.01 | locus YGL248W, strain PDE1, active compounds read low 1.03 | locus YGL253W, strain hxk2, active compounds read low 0.986 | locus YGR135W, strain pre9, active compounds read low 0.997 | locus YGR252W, strain gcn5, active compounds read low 0.936 | locus YHR013C, strain ard1, active compounds read low 0.927 | locus YHR027C, strain rpn1, active compounds read low 1.01 | locus YHR030C, strain SLT2, active compounds read low 1.01 and 0.989 | locus YHR079C, strain IRE1 (second series), active compounds read low 0.989 | locus YHR079C, strain IRE1, active compounds read low 0.991 | locus YHR094C, strain hxt1, active compounds read low 0.991 | locus YHR129C, strain ARP1, active compounds read low 1.01 | locus YHR142W, strain chs7, active compounds read low 0.968 | locus YHR200W, strain rpn10, active compounds read low 0.999 | locus YIL066C, strain RNR3, active compounds read low 1.02 | locus YIL073C, strain SPO22, active compounds read low 0.965 | locus YIL125W, strain kgd1, active compounds read low 0.981 | locus YIR030C, strain dcg1, active compounds read low 0.999 | locus YJL092W, strain hpr5, active compounds read low 0.997 | locus YJL095W, strain BCK1 (second series), active compounds read low 0.971 | locus YJL095W, strain BCK1, active compounds read low 1.03 and 0.974 | locus YJL115W, strain asf1, active compounds read low 0.983 | locus YJL129C, strain trk1, active compounds read low 0.946 | locus YJL134W, strain LCB3, active compounds read low 1.01 | locus YJL154C, strain vps35, active compounds read low 0.97 | locus YJL164C, strain tpk1, active compounds read low 0.991 | locus YJL166W, strain qcr8, active compounds read low 1 | locus YJL168C, strain set2, active compounds read low 0.992 | locus YJL187C, strain SWE1 (second series), active compounds read low 1.03 | locus YJL187C, strain SWE1, active compounds read low 0.986 | locus YJR043C, strain POL32, active compounds read low 1.01 | locus YJR066W, strain TOR1, active compounds read low 0.961

Reference: PubChem BioAssay AID1159580 (chemical genetic matrix, 2015)
